For eight molecules, growth results are on record in PubChem BioAssay (NCI).

About 83,000 compounds went through this panel and 20% of them were active in at least one assay; those are over-represented in the sample as a whole.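 Single-dose data. Exposure time 48 hours. Values below 10 considered active.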 A number with no mark means an inactive call. Activity calls are given as the source filed them.

Some test systems named below: SK-MEL-2 melanoma; EKVX NSCLC; SN12C renal; UO-31 renal; TK-10 renal; ACHN renal; A498 renal; CCRF-CEM leukemia; MOLT-4 leukemia; SR leukemia; RPMI-8226 leukemia; OVCAR-8 ovarian; OVCAR-5 ovarian; OVCAR-4 ovarian; SK-OV-3 ovarian; OVCAR-3 ovarian; HS 578T breast; NCI/ADR-RES ovarian; IGROV1 ovarian; CAKI-1 renal.
What all share (experiment): NCI-60 one-dose screen, 48 h (100 = growth as untreated, 0 = no growth, -100 = all killed)
Holding throughout (details): 10 µM

With `Cc1cc(=O)n2nnc3cc(Cl)c(Cl)cc3n12`, the growth in the experiment with SK-MEL-2 melanoma is 102%; in the experiment on EKVX NSCLC, 92.6%; with SN12C renal it was 107%; in the experiment with UO-31 renal, 81.3%; in the experiment with TK-10 renal, 102%; in the experiment on ACHN renal, 90.2%. The growth with A498 renal is 138%; in the experiment with CCRF-CEM leukemia, 23.1%; in the experiment with MOLT-4 leukemia, 59.2%; with SR leukemia, 70.5%; in the experiment with RPMI-8226 leukemia, 97.4%; in the experiment with OVCAR-8 ovarian, 106%. Further, the growth with OVCAR-5 ovarian was 107%; in the experiment with OVCAR-4 ovarian, 92.1%; with SK-OV-3 ovarian, 85.2%; with OVCAR-3 ovarian, 77.8%; in the experiment on HS 578T breast, 122%; in the experiment with NCI/ADR-RES ovarian, 101%.
For `C=CCn1c(SCC(=O)Nc2ccc(C(=O)/C=C/c3ccc(OC)cc3)cc2)nnc1-c1ccc(OC)c(OC)c1`, the growth with SK-MEL-2 melanoma was 89.3%; in the experiment on EKVX NSCLC, 107%; with SN12C renal it was 73.1%; in the experiment with UO-31 renal, 65.8%; with TK-10 renal it was 110%; in the experiment on ACHN renal, 94.9%. The growth in the experiment on A498 renal is 92.8%; with MOLT-4 leukemia, 49.7%; with SR leukemia it was 58.7%; in the experiment with RPMI-8226 leukemia it was 34.3%; in the experiment on OVCAR-8 ovarian, 79.8%; with OVCAR-5 ovarian it was 110%. Further, the growth in the experiment with OVCAR-4 ovarian was 73.8%; with SK-OV-3 ovarian it was 98%; with IGROV1 ovarian, 94.4%; in the experiment with OVCAR-3 ovarian, 89.6%; with HS 578T breast, 86.4%; in the experiment on NCI/ADR-RES ovarian, 86.4%.
As to `CN(C)CCOc1cccc(NC2=C(Cl)C(=O)C(Nc3cccc(OCCN(C)C)c3)=C(Cl)C2=O)c1`, the growth in the experiment with SK-MEL-2 melanoma was -73.8% (active); in the experiment on EKVX NSCLC, -92.3% (active); with SN12C renal it was -76.3% (active); with UO-31 renal, -100% (active); with TK-10 renal, -100% (active); with ACHN renal it was -100% (active). For the same molecule, the growth in the experiment with A498 renal is 77.1%; in the experiment with CCRF-CEM leukemia, -26.6% (active); with MOLT-4 leukemia it was -38.5% (active); in the experiment on SR leukemia, -18.2% (active); in the experiment on RPMI-8226 leukemia it was -46.9% (active); in the experiment on OVCAR-8 ovarian it was -94.9% (active). The growth is -53.9% (active) in the experiment with OVCAR-5 ovarian; -100% (active) with OVCAR-4 ovarian; 94.9% in the experiment with SK-OV-3 ovarian; -76.6% (active) with IGROV1 ovarian; -97.3% (active) in the experiment with OVCAR-3 ovarian; 0.785% (active) in the experiment with HS 578T breast. The growth in the experiment on NCI/ADR-RES ovarian is 57.2%.
With `CC(CN(C)C)Oc1ccc(OC(C)CN(C)C)c2c1C(=O)c1ccccc1C2=O` (centres undefined), the growth was 41% in the experiment with SK-MEL-2 melanoma; 70.7% in the experiment with EKVX NSCLC; 33.5% with SN12C renal; 63.5% in the experiment with UO-31 renal; 42.7% with TK-10 renal; 28% in the experiment with ACHN renal. Further, the growth in the experiment with A498 renal was 59.6%; in the experiment on CCRF-CEM leukemia, 28.9%; in the experiment with MOLT-4 leukemia, 9.9% (active); in the experiment on SR leukemia, 20.7%; with RPMI-8226 leukemia, 41.4%; in the experiment with OVCAR-8 ovarian, 30.1%. In addition, the growth with OVCAR-5 ovarian is 63.6%; in the experiment on OVCAR-4 ovarian it was 72%; in the experiment on SK-OV-3 ovarian, 45.1%; in the experiment on IGROV1 ovarian it was 37.3%; with OVCAR-3 ovarian it was 55%; with HS 578T breast it was 70%. Moreover, the growth in the experiment on NCI/ADR-RES ovarian was 94.5%.
As to `O=C(NCCCNS(=O)(=O)c1ccc(Cl)cc1)Nc1ccc(-n2cc(-c3ccncc3)c(-c3ccc(Cl)c(O)c3)n2)cc1`, the growth was 43.4% with SK-MEL-2 melanoma; 61.7% in the experiment with EKVX NSCLC; 46.1% in the experiment with SN12C renal; 40.9% in the experiment on UO-31 renal; 62.5% in the experiment on TK-10 renal; 26.4% with ACHN renal. The growth in the experiment on A498 renal is 50.1%; in the experiment on MOLT-4 leukemia, 15.6%; in the experiment with SR leukemia, 17%; in the experiment on RPMI-8226 leukemia, 18.7%; in the experiment on OVCAR-8 ovarian it was 36%; in the experiment on OVCAR-5 ovarian it was 70.8%. In addition, the growth with OVCAR-4 ovarian is 44.2%; in the experiment with SK-OV-3 ovarian it was 68.8%; with IGROV1 ovarian, 62%; with OVCAR-3 ovarian, 50%; in the experiment with HS 578T breast, 40.9%; with NCI/ADR-RES ovarian, 76.8%.
On to `CCOC(=O)c1cc(C(=O)c2cc(OC)c(OC)c(OC)c2)n2ccc(-c3cc[n+](CC(=O)c4cc(OC)c(OC)c(OC)c4)cc3)cc12`, for which the growth in the experiment with SK-MEL-2 melanoma is 101%; in the experiment on EKVX NSCLC, 107%; in the experiment on SN12C renal, 84.6%; in the experiment on UO-31 renal, 66.1%; with TK-10 renal, 13.5%; with ACHN renal, 90.7%. In addition, the growth is 80.4% with A498 renal; -15% (active) in the experiment with CCRF-CEM leukemia; -9.13% (active) in the experiment on MOLT-4 leukemia; -16.4% (active) in the experiment with SR leukemia; -22.2% (active) in the experiment on RPMI-8226 leukemia; 7.09% (active) in the experiment with OVCAR-8 ovarian. Besides, the growth in the experiment on OVCAR-5 ovarian is 92.5%; in the experiment on OVCAR-4 ovarian it was -33.2% (active); with SK-OV-3 ovarian, 99.3%; in the experiment with IGROV1 ovarian it was 83.2%; with OVCAR-3 ovarian, 82%; in the experiment with HS 578T breast it was 69.4%. The growth in the experiment with NCI/ADR-RES ovarian is 94.4%.
Consider `COc1cc2c(Nc3ccc(-c4ccc(N)cc4)cc3)ncnc2c(OC)c1OC`, for which the growth with SK-MEL-2 melanoma is 18.5%; with EKVX NSCLC, 59.2%; with SN12C renal, 62.2%; with UO-31 renal, 22.7%; in the experiment with ACHN renal it was 32.1%; with CAKI-1 renal it was 3.89% (active). Also, the growth with A498 renal was 43.4%; in the experiment with CCRF-CEM leukemia, 23.3%; with MOLT-4 leukemia, 19.8%; in the experiment on SR leukemia, 31.8%; with RPMI-8226 leukemia, 39.5%; with OVCAR-8 ovarian it was 41.2%. The growth in the experiment with OVCAR-5 ovarian was 40.1%; with OVCAR-4 ovarian, 51.4%; in the experiment on SK-OV-3 ovarian, 36.1%; in the experiment with IGROV1 ovarian it was 22.5%; in the experiment with OVCAR-3 ovarian, 41.4%; in the experiment on HS 578T breast, 70.6%. Besides, the growth in the experiment with NCI/ADR-RES ovarian was 48.9%.
On to `Clc1nc2ccc(Br)cc2cc1-c1nc2ccccc2[nH]1`, for which the growth in the experiment with SK-MEL-2 melanoma was 120%; in the experiment on EKVX NSCLC, 50.3%; in the experiment with SN12C renal it was 15.2%; in the experiment on UO-31 renal, 79.7%; in the experiment with ACHN renal, 2.34% (active); with CAKI-1 renal it was 84.2%. The growth was 39.9% in the experiment with A498 renal; 72.9% in the experiment with CCRF-CEM leukemia; 47.2% with MOLT-4 leukemia; 92.3% in the experiment on SR leukemia; 70.4% in the experiment with RPMI-8226 leukemia; 88.2% with OVCAR-8 ovarian. In addition, the growth was 108% with OVCAR-5 ovarian; 65.3% in the experiment on OVCAR-4 ovarian; 54.8% in the experiment on SK-OV-3 ovarian; 80.1% with IGROV1 ovarian; 95.5% in the experiment on OVCAR-3 ovarian; 47.8% in the experiment on HS 578T breast. Moreover, the growth in the experiment with NCI/ADR-RES ovarian was 92.9%.
